Screening data: PubChem, National Center for Advancing Translational Sciences (NCATS)
Shown are actives, neighbours in structure and some others; about 11% of the full set was active somewhere.
12-hLO inh: 12-hLO (ALOX12) enzyme inhibition; P18054; purified 12-hLO, xylenol orange hydroperoxide absorbance; Potency, µM (highest dose often 57.1 µM), inactives show at the highest dose activity change, negative = inhibition, hits mostly inhibitors; 0.12% of 150,000 active; note: potency is the fitted concentration of half-maximal effect; nearly all actives have a fitted effect of over 55% in size
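Purified human 12hLO (150 nM), preincubated 15 min with compound, then 40 uM arachidonic acid for 30 min, room temperature, Hepes pH 7.0 with 0.01% Triton X-100. Hydroperoxide detected by ferrous iron/xylenol orange; 573/405 nm absorbance ratio gives reaction progress.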
IMPase Li inh: membrane-permeable IMPase blocker, potentiated with lithium; CHO-M1 cells, IP1 TR-FRET (IP-One), carbachol + lithium; 0.35% of 210,000 active; Potency, µM (doses to about 59.4 µM), without a hit: at the highest dose activity, negative = IMPase inhibition, most hits filed as inhibitors; AID 1457;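 note: IP1 builds up when IMPase is blocked and the TR-FRET signal falls; potency is the fitted concentration of half-maximal effect; plate controls were basal vehicle for no effect and high inhibitor control for full effect; nearly all actives have a fitted effect of over 50% in size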
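Lithium-sensitised IP1 accumulation assay; M1-expressing CHO cells treated 30 min at 37C with compound. Competitive antibody detection by time-resolved FRET followed a 10 min room-temperature lysis step.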
HPGD block: blocks human HPGD enzyme activity | purified HPGD, NADH fluorescence kinetic, PGE2 substrate | Potency, µM, inactives show at the highest dose activity change, negative = inhibition, actives largely listed as inhibitors | 4.3% of 150,000 active | P15428; active = well fitted inhibition curve with a large enough effect, not every such curve was filed as active; inconclusive = small, poorly fitted or top-dose-only effect, or another doubt; inactive = no such curve, though single readings can be large or run the other way; note: potency is the fitted concentration of half-maximal effect
Target sequence (P15428 whole entry, looked up): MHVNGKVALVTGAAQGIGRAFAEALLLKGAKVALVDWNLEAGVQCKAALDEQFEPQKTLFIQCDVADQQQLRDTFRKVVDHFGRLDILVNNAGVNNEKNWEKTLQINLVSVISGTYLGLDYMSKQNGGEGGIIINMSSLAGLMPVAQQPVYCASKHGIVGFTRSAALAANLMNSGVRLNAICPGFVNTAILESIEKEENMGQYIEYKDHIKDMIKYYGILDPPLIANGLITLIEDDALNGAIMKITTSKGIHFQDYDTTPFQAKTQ
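20 nM HPGD preincubated 15 min at room temperature with compound in 50 mM Tris-HCl pH 8, 0.01% Tween 20. Started with 1 mM NAD+ and 30 uM prostaglandin E2; NADH fluorescence (360/450 nm) read 5 times over 30-s intervals, last minus first.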
PNC assembly inh: inhibitors of perinucleolar compartment assembly | 3.1% of 140,000 active | activity change (PNC), negative = inhibition, % at 10 µM | PC3M PTB-GFP, PNC prevalence imaging, 16 h; active compounds read low;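 active = readout at or below -70, meaning at least 70% loss of cells showing the perinucleolar compartment, a nuclear body marking cancer cells; inconclusive = readout between -30 and a set limit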;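 note: plate controls were DMSO wells for no effect and camptothecin positive control wells for full effect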
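PC3M cells stably expressing PTB-GFP, 750–1000 cells/well, treated 16 h at 37 °C with compound (23 nl of library stock), in duplicate. After paraformaldehyde fixation and Hoechst stain, imaged at 20x; PNC prevalence scored by image analysis.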
IMPase inh: cell-permeable inhibitors of inositol monophosphatase (IMPase); CHO-M1 cells, IP1 accumulation, HTRF TR-FRET ratio; inhibition (IP1 accumulation), % at 46.1 µM; 120,000 tested, under 10 active; AID 901; active = well fitted curve in the direction sought with a large enough effect in the signal ratio, not every such curve was filed as active; inconclusive = small, poorly fitted or top-dose-only effect, or a change in a side signal; inactive = no such curve, though single readings can be large or run the other way; the % refers to the signal ratio;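 note: cells stimulated with carbachol in lithium chloride buffer; plate controls were DMSO basal wells for no effect and reference inhibitor wells for full effect; higher means more IMPase inhibition seen as more IP1 and lower FRET ratio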
Target sequence (P97697 whole entry, looked up): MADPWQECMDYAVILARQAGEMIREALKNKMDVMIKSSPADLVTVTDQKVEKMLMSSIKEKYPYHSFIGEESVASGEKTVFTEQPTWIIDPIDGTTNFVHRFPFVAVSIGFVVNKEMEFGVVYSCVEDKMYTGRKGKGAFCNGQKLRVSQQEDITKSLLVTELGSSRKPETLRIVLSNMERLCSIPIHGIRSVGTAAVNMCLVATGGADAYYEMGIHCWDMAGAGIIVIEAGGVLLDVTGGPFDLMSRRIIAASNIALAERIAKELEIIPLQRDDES
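The IP-One HTRF competitive assay in carbachol-stimulated CHO-M1 cells quantifies cellular IP1. Compounds spanned up to 46 uM final, and activity is expressed as AC50 from concentration-response fits of the ratio and donor data.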
ALDH1A1 block: blocks purified human ALDH1A1 activity; P00352; 7.3% of 220,000 active; AID 1030; Purified ALDH1A1, NADH fluorescence, propionaldehyde substrate; Potency, µM (top dose mostly 75.3 µM), inactives show top-dose activity, negative = inhibition, hits mostly inhibitors; active = well fitted inhibition curve with a large enough effect, not every such curve was filed as active; inconclusive = small, poorly fitted or top-dose-only effect, or another doubt; inactive = no such curve, though single readings can be large or run the other way;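 note: potency is the fitted concentration of half-maximal effect; plate controls were no enzyme wells and a reference inhibitor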
* marks the source's active call; other numbers are inactive results; ? = inconclusive; . = no result given; ! = a repeat was not active; [ ] = dose if it differs, or a comment. Unless noted, calls come from the whole dose curve; as a rule, active = well fitted curve in the direction sought with a large enough effect; inconclusive = small, poorly fitted or top-dose-only effect, or another doubt; inactive = no such curve, though single readings can be large; an effect the other way counts as inactive or inconclusive. Unless noted, % is set by controls: 0 for no effect and ±100 for the full control effect.

SMILES	12-hLO inh	IMPase Li inh	HPGD block	PNC assembly inh	IMPase inh	ALDH1A1 block
COc1ccc(C2=NN(C(N)=S)C(c3ccco3)C2)cc1 (stereo not given)	.	0%	.	.	.	18µM*
O=C(Cn1nnc(-c2ccccc2Cl)n1)Nc1ccc(Br)cc1	.	.	.	.	-2	.
CCn1nc(C)c(NS(=O)(=O)c2ccccc2)c1C	4%	23%[38.3 µM]	-8%	-105*	0	-5%
O=C(N=C1c2ccccc2CN1c1ccc(F)c(F)c1)c1cccnc1	.	23%	.	.	.	14µM*
COc1ccc(OC)c(NC(=O)c2ccc3c(=O)n(CCc4ccccc4)c(=S)[nH]c3c2)c1	-3%	1%	-20%	27	-10	-1%
CCOC(=O)c1ccc([N+](=O)[O-])cc1NC(C)=O	-2%	3%	4%	-92*	.	12%
COCC(=O)N1CCC2(CC1)CN(c1ccccc1)C2	3%	-1%	-9%	.	.	-11%
CCCC(=O)N(c1ccc2oc(-c3ccccc3)c(C(=O)OCC)c2c1)S(=O)(=O)c1ccc(C)cc1	.	.	.	.	-7	.
Cc1ccc(S(=O)(=O)NCCSc2nnnn2-c2ccccc2)cc1	-7%	2%	-18%	?	-5	1µM*
Cc1ccccc1OCC(=O)Nc1ccccc1N1CCCCC1	-7%	28%[38.3 µM]	-20%	-4	10	0%
Nc1cccc(B(O)O)c1	0%	-1%	-2%	.	.	?
CCn1c(=O)cc(OCC(=O)N2CCN(C(=O)c3ccco3)CC2)c2ccccc21	-2%	28%[38.3 µM]	-12%	9	5	18µM*
N#C[C@H](Cc1ccc(O)cc1)c1ccc(O)cc1	-2%	15%	-8%	.	-2	?
COCCSc1nc2sc3c(c2c(=O)n1-c1ccccc1)CCN(C)C3	3%	9%[38.3 µM]	?	19	4	?
CC(C)Cn1c(-c2nn(C)cc2Cl)n[nH]c1=S	3%	-1%[38.3 µM]	-22%	23	1	8%
CCOC(=O)C1=C(NC(=S)NC(=O)c2ccccc2)c2ccccc2CC1C(C)C (stereo not given)	-23%	15%	-15%	-96*	1	15µM*
CCCN1C(=O)/C(=C\c2nc3ccccc3c(=O)[nH]2)c2ccccc21	.	35%	.	.	.	4.5µM*
CCN(CC)S(=O)(=O)c1ccc(C)c(NC(=O)/C=C/c2cccs2)c1	-1%	2%	-9%	23	.	0.71µM*
O=C(c1cnccn1)N1CCC[C@@]2(CCN(c3ccccn3)C2)C1	0%	11%	-12%	.	.	10%
Cc1cc(/C=C2/NC(=O)N(Cc3ccccc3F)C2=O)c(C)n1C	-2%	1%	-14%	?	.	1.1µM*
Cc1ccc(CSCCNC(=O)/C=C/c2ccccc2Cl)cc1	?	23%[38.3 µM]	8.9µM*	-23	10	4.5µM*
CCNC(=O)COC(=O)/C=C/c1cccc([N+](=O)[O-])c1	.	5%	.	.	.	-6%
O=C(CCc1ccccc1)NCC1OCCc2ccccc21 (stereo not given)	.	4%	.	.	.	0%
COc1cc2nc(N3CCN(C(=O)[C@@H]4COc5ccccc5O4)CC3)nc(N)c2cc1OC	2%[25.6 µM]	7%	?	.	1[20.6 µM]	?
Cc1cc2nc(CCN(Cc3cccnc3)C(=S)Nc3ccccc3)[nH]c2cc1C	-2%	?	-1%	-86*	-3[1.84 µM]	?
SMILES	12-hLO inh	IMPase Li inh	HPGD block	PNC assembly inh	IMPase inh	ALDH1A1 block
O=c1c(-c2ccc(Cl)cc2)nc2cnc(Nc3ccccc3)nc2n1C[C@H]1CCCO1	.	-3%	.	.	.	?
COc1ccc2c(c1)O[C@H](c1ccc3c(c1)OCO3)[C@@H](OC(=O)Nc1ccc(C)c(Br)c1)C2=O	.	12%	3%	.	.	-4%
COC(=O)c1sccc1NC(=O)NC1CCCCC1	.	-7%	.	.	.	-6%
CCC(c1nnnn1C1CCCC1)N1CCN(Cc2ccccc2)CC1 (stereo not given)	6%	9%	-6%	?	12	14µM*
CC1=NOC(=O)/C1=C\c1ccc(-c2cccc(Cl)c2)o1	-26%	10%[38.3 µM]	3.2µM*	56	3	?
CC(Cl)C(=O)NC(=O)NC12CC3CC(CC(C3)C1)C2 (stereo not given)	-1%	.	.	30	2	2%
O=C(c1nc2ccccn2c1CN1CCCC(OCc2ccccc2)C1)N1CCCC1 (stereo not given)	.	4%	.	.	.	0%
COCCNC(=O)c1ccc(NC(C)=O)cc1	-2%	22%[38.3 µM]	20µM*	-21	1	-2%
COC(=O)c1cc(N=CC2=C(O)CC(C)(C)CC2=O)cc(C(=O)OC)c1	-2%	-4%	-13%	44	.	?
Cc1cc(/C=C2/NC(=O)NC2=O)c(C)n1-c1sc2c(c1C#N)CCCC2	-20%	61%[38.3 µM]	18µM*	?	17	13µM*
CC1CCCN(C(=O)CCc2ccccc2)C1 (stereo not given)	-1%	0%	4.5µM*	-97*	.	-13%
Cn1cc([N+](=O)[O-])c(C(=O)N/N=C/c2ccc3c(c2)OCO3)n1	.	1%	.	.	.	-5%
CCOC(=O)C1CCCN(C(=O)c2cn(CC(C)C)c(=O)c3cc(OC)c(OC)cc23)C1 (stereo not given)	-6%	4%	-27%	-100*	-1	?
CCOC(=O)c1c(C)oc2c1c1c(c3ccccc32)OCN(CCCC(=O)O)C1	.	.	.	.	.	7.9µM*
CCSc1nnc(Nc2ccccc2)s1	2%	5%[38.3 µM]	-23%	-3	10	-5%
COC(=O)c1cc(NC(=O)c2cc(C)oc2C)cc(C(=O)OC)c1	0%	11%	-21%	-100*	-5	25µM*
C/C(CC(=O)Nc1ccc2c(c1)OCO2)=N\NC(=O)C(c1ccccc1)c1ccccc1	5%	0%	-7%	24	.	3.2µM*
O=C(c1ccco1)N1CCCN(Cc2nc(-c3cccs3)no2)CC1	.	6%	.	.	.	?
COc1ccc(CCNC(=O)c2cc(=O)[nH]c3ccc(Br)cc23)cc1OC	2%	-19%	-8%	-113*	?	6%
COc1ccccc1/C=C1\CCCC2=C1Nc1nnnn1C2c1ccccc1OC (stereo not given)	-3%	7%	-16%	-1	.	25µM*
Cc1nnc(C)n1/N=C/c1ccccc1	4%	-10%[38.3 µM]	6%	24	5	0%
CCOC(=O)Cn1c(=O)n(Cc2ccco2)c(=O)c2ccc(C(=O)NC3CCCC3)cc21	-2%	0%[38.3 µM]	-4%	-15	3	7.9µM*
